In PubChem BioAssay (Tox21) one finds Potency and outcome data, which are given here for six compounds.

SMILES strings stand for the structures. Values without a mark were called inactive. Results filed as inconclusive are left out. Calls of active or inactive are those of the source. Unless noted, calls come from the whole dose curve.

The nature of assay [1]: Nuclear factor erythroid 2-related factor 2/antioxidant responsive element (Nrf2/ARE) small molecule agonists: qHTS cell viability counter screen in human keratinocytes (AID 1919968; active = well fitted curve in the direction sought with a large enough effect in the repeat runs; an effect the other way counts as inactive or inconclusive; note: nearly all actives have a fitted effect of over 55% in size). The essentials:
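Viability counter-screen: KeratinoSens reporter cells, DMSO-delivered compounds, 23 h at 37 C, CellTiter-Fluor fluorescence.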
On the technique in general: In qHTS, concentration-response curves come from the screen itself.

Assay [2] is described as follows: Nuclear factor erythroid 2-related factor 2/antioxidant responsive element (Nrf2/ARE) small molecule agonists: luciferase reporter gene qHTS assay in human keratinocytes (AID 1919969). Note: nearly all actives have a fitted effect of over 35% in size. Note: potency is the fitted concentration of half-maximal effect. On the technique in general: In a reporter assay the amount or activity of a reporter protein is the signal.
The target in assay [3] is Gonadotropin-releasing hormone receptor (Homo sapiens) (UniProt P30968). Briefly: Human gonadotropin-releasing hormone receptor (GnRHR) small molecule agonists, calcium flux assay in GnRHR-HEK293 cells (AID 1920063). Note: nearly all actives have a fitted effect of over 35% in size. The method in brief:
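Tox21-format agonist screen using human GnRHR-expressing HEK293 cells and a fluorescent calcium dye; kinetic 3-min fluorescence reading after compound addition, 15-point concentration series run in triplicate.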
In general terms: Calcium flux is commonly read through the fluorescence of an indicator in the cells.

Assay [4] concerns the target KiSS-1 receptor (Homo sapiens) (UniProt Q969F8). Briefly: Human kisspeptin (KISS1R) small molecule agonists, calcium flux assay in KISS1R-HEK293 cells (AID 1920064; active = well fitted curve in the direction sought with a large enough effect in the repeat runs; an effect the other way counts as inactive or inconclusive). The method in brief:
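Intracellular calcium mobilization in KISS1R-HEK293 cells was recorded by fluorescence (Ex/Em 480/540) for 3 min following compound addition to cells pre-loaded 1 h with calcium dye.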

Assay [5] can be described thus: G protein-coupled receptor (GPCR) small molecule agonists, calcium flux assay: HEK293 wild type cell line counter screen (AID 1920065). The method in brief: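 In this agonist-mode screen, ATP is the positive control and DMSO the vehicle. Cells grow 18 h before a 1 h dye incubation at 37 C; signal is taken at Ex/Em 480/540 over 3 min.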
Assay [6] in a line: p53 small molecule agonists, cell-based qHTS assay with human liver microsomes (AID 1963577).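 Note: p53 response element beta-lactamase reporter cells with liver microsomes plus NADPH.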 The method in brief: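 Reporter activation was measured by LiveBLAzer fluorescence intensity in p53RE-bla cells, which had been exposed to compounds for 16 h at 37 C alongside 0.5 mg/mL human liver microsomes and 0.5 mg/mL NADPH (final concentrations).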
Assay [7] can be described thus: p53 small molecule agonists, cell-based qHTS assay with rat liver microsomes (AID 1963578). The method in brief:
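Compound in DMSO added to p53RE-bla cells 5 h post-plating; rat microsomes/NADPH 0.5 mg/mL final; 16 h, 37 C; LiveBLAzer 2 h RT.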

Assay [8] is described as follows: p53 small molecule agonists, cell-based qHTS assay with human liver microsomes: qHTS cell viability counter screen (AID 1963579). Note: nearly all actives have a fitted effect of over 45% in size. The method in brief: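 HLM-supplemented (0.5 mg/mL final) and NADPH-supplemented (0.5 mg/mL final) p53RE-bla cultures, 4,000 cells per well, were dosed with compounds in DMSO for 16 h at 37 C; luminescent ATP detection (CellTiter-Glo, 30 min, room temperature) quantified surviving cells.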

A short description of assay [9]: p53 small molecule agonists, cell-based qHTS assay with rat liver microsomes: qHTS cell viability counter screen (AID 1963580). Note: nearly all actives have a fitted effect of over 45% in size. The essentials: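 p53RE-bla HCT-116 cells (4,000/well) rested 5 h at 37 C, then given Tox21 compounds in DMSO with rat liver microsomes (0.5 mg/mL final) plus NADPH (0.5 mg/mL final) for 16 h at 37 C. Viability read by CellTiter-Glo luminescence after 30 min at room temperature.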

Assay [10] is described as follows: p53 small molecule agonists, cell-based qHTS assay: qHTS cell viability counter screen (AID 1963581). Note: nearly all actives have a fitted effect of over 45% in size. The method in brief:
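Compounds are pinned onto HCT-116 p53RE-bla cells and left 16 h at 37 C. Following the reporter FRET read, ATP is quantified by CellTiter-Glo luminescence after 30 min at room temperature.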

Assay [11] in a line: p53 small molecule agonists, cell-based qHTS assay (AID 1963582; active = well fitted activation curve with a large enough effect in the signal ratio in the repeat runs, not every such curve was filed as active; the % refers to the signal ratio). The method in brief:
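Agonist activity was scored from beta-lactamase FRET fluorescence in p53RE-bla cells treated 16 h at 37 C with compounds in DMSO, substrate incubation being 2 h at room temperature.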

The target in assay [12] is 5-hydroxytryptamine receptor 2A (Homo sapiens) (UniProt P28223). The experiment in a line: 5-hydroxytryptamine receptor 2A (HTR2A) small molecule antagonists, cell-based qHTS assay (AID 1963586). Note: nearly all actives have a fitted effect of over 45% in size. The essentials:
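Antagonist-mode intracellular calcium assay: DOI (4 nM) added after 5 min compound pre-incubation at room temperature to dye-loaded HTR2A-CHO cells. Fluorescence followed for 3 min, sampled every second.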

Assay [13] shares this target. The experiment in a line: 5-hydroxytryptamine receptor 2A (HTR2A) small molecule agonists, cell-based qHTS assay (AID 1963587). Note: nearly all actives have a fitted effect of over 30% in size. The essentials:
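HTR2A-CHO cells, plated 18 h at 37 C/5% CO2, dye-loaded 1 h at 37 C; compounds in DMSO added by pin tool (agonist mode). Intracellular calcium flux read as kinetic fluorescence on FDSS over 2 min at 1 s intervals.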

The target in assay [14] is Muscarinic acetylcholine receptor M1 (Homo sapiens) (UniProt P11229). Briefly: Cholinergic receptor muscarinic 1 (CHRM1) small molecule antagonists, cell-based qHTS assay (AID 1963588). Note: nearly all actives have a fitted effect of over 40% in size. The method in brief:
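CHRM1-CHO calcium-flux assay, antagonist mode. Cells were seeded 18 h, dye-loaded 1 h at 37 C and given compound for 5 min at RT, then acetylcholine was added at 50nM. FDSS fluorescence was read 3 min; 15 concentrations, three runs.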

Assay [15] has the same target. The experiment in a line: Cholinergic receptor muscarinic 1 (CHRM1) small molecule agonists, cell-based qHTS assay (AID 1963589). Note: nearly all actives have a fitted effect of over 35% in size. The essentials: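 Stable CHRM1-CHO cells (human receptor) were incubated 18 h, dye-loaded for 1 h at 37 C and exposed to test compounds for agonist activity, with calcium-dependent fluorescence followed kinetically.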
Assay [16] can be described thus: cAMP Responsive Elements (CRE) small molecule agonists, cell-based qHTS assay (AID 1963590). The method in brief: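 FRET-based beta-lactamase readout (LiveBLAzer B/G, 2 h RT) quantified CRE activation in HEK 293T CRE-bla cells after 3 h treatment with DMSO-dissolved compounds.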
Assay [17] addresses Beta-2 adrenergic receptor (Homo sapiens) (UniProt P07550). The experiment in a line: Adrenergic beta2 receptor (ADRB2) small molecule antagonists, cell-based qHTS assay (AID 1963592). Note: series mostly up to about 92 µM; nearly all actives have a fitted effect of over 50% in size. The essentials: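 Cells (CHO, stable ADRB2 overexpression) incubated 18-20hr at 37C; compounds added from DMSO; agonist mix (1nM isoproterenol, 100uM IBMX, 25uM Ro-20-1724) added; 0.5hr RT; d2-cAMP and anti-cAMP-cryptate added; 1hr RT; 665/615 nm read.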

Assay [18] concerns the target D(2) dopamine receptor (Homo sapiens) (UniProt P14416). Briefly: Dopamine D2 receptor (DRD2) small molecule agonists, cell-based qHTS assay (AID 1963594). Note: nearly all actives have a fitted effect of over 35% in size. The essentials: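 HEK293 cells stably expressing DRD2 were cultured 24 h at 37 C, then given Ro20-1724 (0.1 mM final) and compounds for 10 min at room temperature. NKH477 (200nM) was then added for 30 min. cAMP was read by HTRF.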

Assay [19] shares this target. Briefly: Dopamine D2 receptor (DRD2) small molecule antagonists, cell-based qHTS assay (AID 1963595; active = well fitted inhibition curve with a large enough effect in the signal ratio in the repeat runs, with a control signal flat; the % refers to the signal ratio). The method in brief: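 Human DRD2 antagonist qHTS measuring cAMP by HTRF. The cells are exposed to compound for 10 min, then to NKH477 (200 nM) and quinpirole (12 nM) for 30 min at RT, with Ro20-1724 (0.1 mM) present throughout.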
Assay [20] can be described thus: cAMP Responsive Elements (CRE) small molecule antagonists, cell-based qHTS assay (AID 1963591; active = well fitted inhibition curve with a large enough effect in the signal ratio in the repeat runs, not every such curve was filed as active; the % refers to the signal ratio). The method in brief: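 qHTS in CRE-bla HEK 293T cells: compound in DMSO, then 0.25 uM NKH477 (final), 3 h at 37 °C/5% CO2; beta-lactamase FRET read-out after 2 h substrate incubation.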

Sequence of Muscarinic acetylcholine receptor M1 (Homo sapiens) (P11229 whole entry, looked up): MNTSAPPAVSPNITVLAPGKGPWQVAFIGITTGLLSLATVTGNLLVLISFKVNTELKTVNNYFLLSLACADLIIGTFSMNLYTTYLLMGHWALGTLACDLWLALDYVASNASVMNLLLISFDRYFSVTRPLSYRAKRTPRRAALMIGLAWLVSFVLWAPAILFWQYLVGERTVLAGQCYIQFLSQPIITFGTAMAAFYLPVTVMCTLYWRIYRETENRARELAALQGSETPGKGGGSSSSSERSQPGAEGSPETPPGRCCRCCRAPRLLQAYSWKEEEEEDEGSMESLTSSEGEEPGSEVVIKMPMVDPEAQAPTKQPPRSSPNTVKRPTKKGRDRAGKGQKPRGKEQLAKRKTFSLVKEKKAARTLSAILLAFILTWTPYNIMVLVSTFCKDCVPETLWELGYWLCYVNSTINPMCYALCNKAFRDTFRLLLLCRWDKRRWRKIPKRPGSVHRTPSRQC
Sequence of 5-hydroxytryptamine receptor 2A (Homo sapiens) (P28223 whole entry, looked up): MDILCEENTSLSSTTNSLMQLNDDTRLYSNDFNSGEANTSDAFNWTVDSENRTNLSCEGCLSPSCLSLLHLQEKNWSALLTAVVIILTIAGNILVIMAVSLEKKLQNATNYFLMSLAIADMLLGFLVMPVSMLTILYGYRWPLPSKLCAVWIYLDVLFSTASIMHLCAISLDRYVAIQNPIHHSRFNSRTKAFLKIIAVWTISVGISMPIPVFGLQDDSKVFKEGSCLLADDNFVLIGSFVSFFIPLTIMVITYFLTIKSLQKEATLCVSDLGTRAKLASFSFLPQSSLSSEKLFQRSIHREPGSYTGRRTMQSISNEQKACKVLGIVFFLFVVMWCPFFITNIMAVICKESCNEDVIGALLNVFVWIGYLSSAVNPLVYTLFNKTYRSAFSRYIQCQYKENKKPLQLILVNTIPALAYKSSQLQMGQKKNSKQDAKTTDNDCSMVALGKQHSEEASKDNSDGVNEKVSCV
Sequence of D(2) dopamine receptor (Homo sapiens) (P14416 whole entry, looked up): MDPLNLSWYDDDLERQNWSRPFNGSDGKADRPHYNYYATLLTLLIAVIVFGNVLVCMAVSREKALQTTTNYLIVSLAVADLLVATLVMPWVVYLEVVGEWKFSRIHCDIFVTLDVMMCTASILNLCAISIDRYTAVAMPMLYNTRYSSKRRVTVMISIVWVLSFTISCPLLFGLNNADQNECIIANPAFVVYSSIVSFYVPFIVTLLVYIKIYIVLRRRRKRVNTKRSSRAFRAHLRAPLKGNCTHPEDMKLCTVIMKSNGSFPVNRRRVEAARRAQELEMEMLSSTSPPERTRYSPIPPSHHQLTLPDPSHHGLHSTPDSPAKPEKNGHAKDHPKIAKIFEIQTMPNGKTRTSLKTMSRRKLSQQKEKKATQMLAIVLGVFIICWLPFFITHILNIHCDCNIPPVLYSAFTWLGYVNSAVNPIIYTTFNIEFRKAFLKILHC
Sequence of Beta-2 adrenergic receptor (Homo sapiens) (P07550 whole entry, looked up): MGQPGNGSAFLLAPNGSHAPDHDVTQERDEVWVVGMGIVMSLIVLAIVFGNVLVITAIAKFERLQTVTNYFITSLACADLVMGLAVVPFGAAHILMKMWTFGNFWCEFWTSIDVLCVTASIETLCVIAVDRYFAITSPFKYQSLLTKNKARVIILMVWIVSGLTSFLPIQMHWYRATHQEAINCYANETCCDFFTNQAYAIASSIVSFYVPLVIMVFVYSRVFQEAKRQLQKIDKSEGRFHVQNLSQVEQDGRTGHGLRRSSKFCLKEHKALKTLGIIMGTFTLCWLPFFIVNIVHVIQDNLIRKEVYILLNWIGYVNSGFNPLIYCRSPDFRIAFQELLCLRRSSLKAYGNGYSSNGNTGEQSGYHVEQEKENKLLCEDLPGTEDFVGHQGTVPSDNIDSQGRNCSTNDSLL
Sequence of KiSS-1 receptor (Homo sapiens) (Q969F8 whole entry, looked up): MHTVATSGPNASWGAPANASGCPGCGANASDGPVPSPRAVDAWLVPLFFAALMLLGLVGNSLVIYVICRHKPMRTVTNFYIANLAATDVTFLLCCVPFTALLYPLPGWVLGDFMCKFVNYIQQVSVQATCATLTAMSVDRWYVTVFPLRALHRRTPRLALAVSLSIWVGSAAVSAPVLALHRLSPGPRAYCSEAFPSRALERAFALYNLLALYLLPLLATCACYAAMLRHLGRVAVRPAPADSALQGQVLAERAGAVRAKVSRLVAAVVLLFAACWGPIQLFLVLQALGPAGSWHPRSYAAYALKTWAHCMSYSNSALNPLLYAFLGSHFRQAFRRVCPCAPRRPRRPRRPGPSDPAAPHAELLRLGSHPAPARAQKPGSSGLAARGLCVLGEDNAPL
Sequence of Gonadotropin-releasing hormone receptor (Homo sapiens) (P30968 whole entry, looked up): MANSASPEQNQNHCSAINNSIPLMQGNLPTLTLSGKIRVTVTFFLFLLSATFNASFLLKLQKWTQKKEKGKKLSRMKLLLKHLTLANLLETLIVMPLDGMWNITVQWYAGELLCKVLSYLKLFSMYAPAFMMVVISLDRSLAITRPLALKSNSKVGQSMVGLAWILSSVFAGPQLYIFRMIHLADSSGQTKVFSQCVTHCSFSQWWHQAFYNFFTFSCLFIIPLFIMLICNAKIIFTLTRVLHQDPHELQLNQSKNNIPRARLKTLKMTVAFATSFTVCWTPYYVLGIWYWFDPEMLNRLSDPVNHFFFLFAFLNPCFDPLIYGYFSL

Consider `O=C(c1ccccc1)c1cccc(O)c1`, for which the Potency entry in [1], in assay [2], in [3], in [6], in assay [7] and in assay [8] was “inactive” in each case. In addition, the Potency entry in assay [9], in assay [10], in assay [11], in assay [12], in assay [13] and in assay [14] was “inactive” throughout. The Potency entry in [15], in assay [16], in [17], in assay [18] and in assay [19] was “inactive” throughout. Moreover, the outcome in assay [4] and in assay [5] was inactive.

For the compound `C[N+](C)(C)CCCCCCCCCC[N+](C)(C)C`, the Potency result in assay [1], in assay [2], in [3], in assay [6], in assay [7] and in [8] was “inactive” throughout. Moreover, the Potency entry in assay [9], in [10], in [11], in assay [12], in assay [13] and in assay [14] was “inactive” in each case. Besides, the Potency entry in assay [15], in assay [16], in [17], in assay [18] and in assay [19] was “inactive” throughout. The outcome in assay [4] and in assay [5] was inactive.

Regarding `C=CCOC(=O)/C=C\C(=O)OCC=C`, the Potency result in assay [1], in [3], in [6], in assay [7], in assay [8] and in assay [9] was “inactive” in each case. The Potency result in assay [10], in assay [11], in assay [12], in [13], in assay [14] and in assay [15] was “inactive” throughout. The Potency entry in [17], in assay [18] and in [19] was “inactive” throughout. Moreover, the Potency in [2] was 24.8 µM (active). Further, the outcome in assay [4] and in assay [5] was inactive.

Regarding `O=C(OOC(=O)c1ccccc1)c1ccccc1`, the Potency entry in assay [1], in assay [2], in [3], in assay [6], in assay [7] and in [8] was “inactive” in each case. Further, the Potency entry in assay [9], in [10], in assay [11], in [12], in [13] and in [14] was “inactive” throughout. The Potency result in assay [15], in assay [20], in [17], in [18] and in [19] was “inactive” throughout. In addition, the result in assay [4] and in assay [5] was inactive.

On to `CCCCCCCC/C=C/C(=O)O`, for which the Potency entry in [1], in assay [2], in assay [3], in [6], in [7] and in assay [8] was “inactive” in each case. Besides, the Potency entry in assay [9], in assay [10], in [11], in [12], in assay [13] and in assay [14] was “inactive” each time. The Potency entry in assay [15], in [20], in assay [17], in [18] and in assay [19] was “inactive” throughout. For the same compound, the outcome in assay [4] and in [5] was inactive.

For the compound `CCOC(=O)Cn1c(=O)sc2cccc(Cl)c21`, the Potency result in assay [1], in [2], in assay [3], in assay [6], in assay [7] and in [8] was “inactive” in each case. The Potency entry in assay [9], in assay [10], in assay [11], in [12], in assay [13] and in assay [14] was “inactive” each time. Moreover, the Potency result in assay [15], in assay [16], in [17], in assay [18] and in assay [19] was “inactive” in each case. Further, the outcome in assay [4] and in [5] was inactive.
